Compound activity as filed in PubChem.
Many of the other results were omitted from the sample, so hits are more common in it than they were.
ERK AVP block: blocks ERK signaling stimulated by vasopressin; 0.99% of 72,000 active; HEK293-V1b, vasopressin-stimulated pERK AlphaScreen; AID 995; Potency, µM (titrated, usually from 57.5 µM), for inactives: at the top dose activity, negative = inhibition, usual class: inhibitors; note: potency is the fitted concentration of half-maximal effect; % is set by controls: 0 for no effect and ±100 for the full control effect; nearly all actives have a fitted effect of over 55% in size
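Overnight-seeded V1b-HEK293 cells in 1% FBS got compound, then vasopressin (25 nM final, 5 min, 37C), then lysis buffer. AlphaScreen detection of phospho-ERK; activity normalized to basal and full-stimulation controls.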
IkB signaling: suppresses IkB signaling in ABC-DLBCL reporter cells; ABC-DLBCL IkBa-CBG/CBR dual luciferase ratio, 4 h; response scale: scaled: untreated 0%, proteasome inhibitor 100%; Potency, µM (top dose mostly 57.1 µM), without a hit: at the highest dose IkBa stabilization activation; 0.04% of 110,000 active; AID 445; active = well fitted curve in the direction sought with a large enough effect in the signal ratio, not every such curve was filed as active; inconclusive = small, poorly fitted or top-dose-only effect, or a change in a side signal; the % refers to the signal ratio;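 note: potency is the fitted concentration of half-maximal effect; the direction sought is a rising ratio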
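Curves were fitted separately to fusion (green), unfused (red) and ratio luminescence, then classed by r2, magnitude and activity. Cells: OCI-Ly3, 4 h compound plus doxycycline at 37C; 10 uM MG-132 defined full response.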
Peg3 imprint: genomic imprint erasure induction | mouse ES Peg3-LacZ reporter, beta-gal luminescence, 40 h | Potency, µM (series often up to 60.7 µM), inactives show top-dose activity change, positive = activation, actives largely listed as activators | 0.02% of 110,000 active; note: potency is the fitted concentration of half-maximal effect
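Gelatin-coated wells received 300 freshly trypsinized female ES cells with a Peg3LacZ-Neo reporter on the maternal allele, then incubated 40 hours at 37C. BetaGlo was added for 5 minutes at room temperature before a single luminescence read.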
CRE-bla Fsk: alters forskolin-stimulated CRE reporter signaling in CHO cells; CHO CRE-bla reporter (cAMP response element driving beta-lactamase), forskolin EC10, beta-lactamase ratio; 2.5% of 71,000 active; Potency, µM (titrated, usually from 38.2 µM), for inactives: top-dose activity change, negative = inhibition, most hits filed as activators; active = well fitted activation curve with a large enough effect in the signal ratio, with a control signal flat, not every such curve was filed as active; inconclusive = small, poorly fitted or top-dose-only effect, or effect the other way, or a change in a side signal; the % refers to the signal ratio; note: potency is the fitted concentration of half-maximal effect; % of control where 0% means no effect
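qHTS titration format; CRE-bla CHO reporter; stimulus EC10 NKH 477, a water-soluble forskolin. Read: CCF4 460/530 nm ratio. Potency expressed as AC50 for activators or inhibitors.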
CHO tox 24h: CHO cell toxicity at 24 h by ATP luminescence | shares compounds with CRE-bla Fsk | CRE-bla CHO viability, ATP luminescence, 24 h | activity, negative = viability loss, % at 46.1 µM | 120 tested, under 10 active
CHO via 40h: cytotoxicity in CRE-bla CHO cells at 40 h | shares compounds with CRE-bla Fsk | CRE-bla CHO viability, ATP luminescence, 40 h | Potency, µM, for inactives: max response, usual class: inhibitors | 120 tested, under 10 active | AID 906
CREB luc CRC: boosts CRE luciferase signal in HEK293 cells. Potency, µM (series often up to 38.3 µM), inactives show at the highest dose activity, positive = activation, actives largely listed as activators. shares compounds with CRE-bla Fsk. 80% of 120 active. HEK293 CRE-luc2P, NKH477 EC10 potentiation, luminescence, 4 h
An asterisk follows results filed as active; [ ] = remark or other dose. Unless noted, calls come from the whole dose curve; as a rule, active = well fitted curve in the direction sought with a large enough effect; inconclusive = small, poorly fitted or top-dose-only effect, or another doubt; inactive = no such curve, though single readings can be large; an effect the other way counts as inactive or inconclusive.

For COCC#Cc1ccc(C2C(C)CCC3C(=O)N4C(CCC(C)C4c4ccc(C#CCOC)cc4)C(=O)N32)cc1 (stereo not drawn) the results were ERK AVP block 5.2%[11.5 µM].
CC(C)Cn1c(N)c(C(=O)COC(=O)c2ccc3c(c2)OCCO3)c(=O)n(C)c1=O was read as ERK AVP block -3.9%, IkB signaling inconclusive, Peg3 imprint -18.4% and CRE-bla Fsk inconclusive.
COc1ccc(/C(O)=C(\C#N)c2nc3ccccc3n2C)cc1OC was read as ERK AVP block 4.1%, IkB signaling 7.5%, Peg3 imprint 1.6%, CRE-bla Fsk 5.01µM*, CHO tox 24h -9.0, CHO via 40h -18.7% and CREB luc CRC 4.47µM*.
For Clc1ccc(C2=Nn3c(nnc3-c3n[nH]c4c3CCC4)SC2)cc1Cl the results were ERK AVP block inconclusive, IkB signaling 5.7%, Peg3 imprint -16.2%, CRE-bla Fsk 1µM*, CHO tox 24h inconclusive, CHO via 40h 15.8µM* and CREB luc CRC inconclusive.
Screening CC(C)N=C=NC(C)C returned ERK AVP block 15.7%, IkB signaling -1.7%, Peg3 imprint 1.8% and CRE-bla Fsk -6.9%.
CC(C)=CCNc1ncnc2c1c(C#N)cn2[C@H]1O[C@@H](CO)[C@@H](O)[C@@H]1O was read as ERK AVP block 4.8%[11.5 µM], IkB signaling 0.9%[11.4 µM], Peg3 imprint -22.8%[10.9 µM] and CRE-bla Fsk 1.6%[7.6 µM].
`Cc1sc2nc(SCc3nc4ccccc4[nH]3)n(Cc3ccco3)c(=O)c2c1C` gave ERK AVP block -18.9%, IkB signaling inconclusive, Peg3 imprint -0.9%, CRE-bla Fsk 0.631µM*, CHO tox 24h -16.5, CHO via 40h inconclusive and CREB luc CRC 1.58µM*.
`COc1ccc(OC2C=CC(C#Cc3ccccc3)OC2CO)cc1` (stereo not drawn) gave ERK AVP block 3.4%[11.5 µM].
Screening O=S(=O)(c1ccc2c(c1)OCCO2)N1CCC(O)(c2ccc(Cl)cc2)CC1 returned ERK AVP block 9.1%, IkB signaling -1.4%, Peg3 imprint 11.4%, CRE-bla Fsk 1.4%, CHO tox 24h -2.2, CHO via 40h -6.1% and CREB luc CRC inconclusive.
For Nc1nc(CSc2n[nH]c(-c3ccccc3)n2)nc(Nc2ccccc2)n1 the results were ERK AVP block 25.1µM*, IkB signaling inconclusive, Peg3 imprint -18.3%, CRE-bla Fsk 2µM*, CHO tox 24h -10.4, CHO via 40h inconclusive and CREB luc CRC 5.01µM*.
CN(C)c1nc(N(C)C)nc(N(C)C)n1 was read as ERK AVP block -13.3%, IkB signaling -0.1%[25.6 µM], Peg3 imprint -5.6%, CRE-bla Fsk 5.8%[17.1 µM], CHO tox 24h 3.0, CHO via 40h -2.6% and CREB luc CRC inconclusive.
CCOC(=O)c1cc(-c2ccco2)nc2c1c(C)nn2CCC#N was read as ERK AVP block 14.3%, IkB signaling 1.3%, Peg3 imprint -12.6% and CRE-bla Fsk inconclusive.
O=C(CCc1nc(-c2cccs2)no1)Nc1cccc([N+](=O)[O-])c1 was read as IkB signaling inconclusive and Peg3 imprint -11.5%[10.9 µM].
`CC1(C)CCC[C@@]2(C)[C@@H]1CC[C@]1(C)OC(=O)C[C@@H]21` gave IkB signaling 0.1%[11.4 µM] and CRE-bla Fsk inconclusive.
`Cn1c(/C(C#N)=C/Nc2ccccn2)nc2ccccc21` gave CHO tox 24h 6.0, CHO via 40h -12.4% and CREB luc CRC 12.6µM*.
For Cc1ccc(Nc2c3c(nc4ncnn24)CCC3)cc1 the results were ERK AVP block -28.9%, IkB signaling 0.6%, Peg3 imprint 8.6%, CRE-bla Fsk 17.5%, CHO tox 24h 10.4, CHO via 40h -14.4% and CREB luc CRC 12.6µM*.
`O=S(=O)(c1ccc2c(c1)OCCO2)N1CCN(c2cccc(Cl)c2)CC1` gave ERK AVP block 7.7%, IkB signaling 9.8%, Peg3 imprint -15.9% and CRE-bla Fsk inconclusive.
